According to PubChem BioAssay (NCI):
The panel holds about 79,000 compounds, 15% with a hit somewhere; the sample as a whole holds those more often. Activity calls are given as the source filed them. Rule as the data show it: active = growth inhibition above about 70%; inactive = the rest.

How the values were obtained:
[1] = NCI Yeast Anticancer Drug Screen. Data for the rad52 strain (AID 147);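 also: 0% = growth of vehicle-treated control cultures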; conditions: S. cerevisiae rad52 mutant growth inhibition, hits give high values
Procedure, shortened: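 The repair-mutant yeast strain was incubated with compounds, then growth was read and inhibition derived relative to vehicle.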

[2] = NCI Yeast Anticancer Drug Screen. Data for the wt1 strain (AID 149);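 also: 0% = growth of vehicle-treated wt1 cultures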; conditions: S. cerevisiae wt1 strain (SPY 50644) growth inhibition, hits give high values
Procedure, shortened: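 Using yeast strain wt1, compound-induced growth inhibition was determined against vehicle-treated cultures.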

[3] = NCI Yeast Anticancer Drug Screen. Data for the rad50EPP+ strain (AID 151);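 also: 0% = growth of vehicle-treated control cultures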; conditions: S. cerevisiae rad50 mutant strain, hits give high values
Procedure, shortened: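 Vehicle-normalised growth inhibition; rad50EPP+ yeast strain, altered in DNA damage repair, compound-treated.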

[4] = NCI Yeast Anticancer Drug Screen. Data for the rad50 strain (AID 155);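 also: 0% = growth of vehicle-only cultures of the same strain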; conditions: S. cerevisiae rad50 strain growth inhibition, hits give high values
Procedure, shortened: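 Relative growth inhibition (compound vs vehicle) was measured in yeast with a defined repair-gene alteration.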

[5] = NCI Yeast Anticancer Drug Screen. Data for the mec2-1 strain (AID 157); conditions: S. cerevisiae mec2-1 strain, hits give high values
Procedure, shortened: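 Mutant yeast (mec2-1) grown with compound; growth inhibition relative to vehicle control reported.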

[6] = NCI Yeast Anticancer Drug Screen. Data for the rad14 strain (AID 159);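 also: 0% = growth of vehicle-treated control cultures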; conditions: S. cerevisiae rad14 strain growth inhibition, hits give high values
Procedure, shortened: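 Screen for anticancer potential: a yeast strain altered in DNA damage repair is grown with compound, and reduced growth is quantified against vehicle controls.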

[7] = NCI Yeast Anticancer Drug Screen. Data for the sgs1 mgt1 strain (AID 161);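 also: 0% = growth of cultures given vehicle only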; conditions: S. cerevisiae sgs1 mgt1 strain, hits give high values
Procedure, shortened: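 Compounds are added to genetically altered yeast, and growth is compared with cultures given vehicle alone to give percent inhibition.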

[8] = NCI Yeast Anticancer Drug Screen. Data for the CLN2oe strain (AID 163);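 also: 0% = growth of vehicle-only control cultures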; conditions: S. cerevisiae CLN2oe strain, hits give high values
Procedure, shortened: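 Compounds are applied to yeast harbouring a defined cell-cycle control change; reduced growth compared with vehicle-treated controls gives the value.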

[9] = NCI Yeast Anticancer Drug Screen. Data for the cln2 rad14 strain (AID 165);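 also: 0% = growth equal to vehicle treated cultures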; conditions: S. cerevisiae cln2 rad14 strain, hits give high values
Procedure, shortened: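 Readout is yeast growth inhibition versus vehicle-treated controls, using a strain with cln2 and rad14 alterations exposed to compound.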

[10] = NCI Yeast Anticancer Drug Screen. Data for the bub3 strain (AID 167); conditions: S. cerevisiae bub3 mutant strain, hits give high values
Procedure, shortened: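 Screening used yeast with an engineered genetic alteration affecting cell cycle control. Compound-exposed cultures were compared with vehicle cultures, and reduced growth was taken as inhibition.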

[11] = NCI Yeast Anticancer Drug Screen. Data for the mlh1 strain (AID 171);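 also: 0% = growth of vehicle-treated control cultures of the same strain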; conditions: S. cerevisiae mlh1 strain growth inhibition, hits give high values
Procedure, shortened: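 Measured: yeast growth. Reference: vehicle-treated controls. Organism: strain with a defined alteration affecting DNA damage repair or cell cycle control, treated with compound.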

[12] = NCI Yeast Anticancer Drug Screen. Data for the sgs1 strain (AID 173);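 also: 0% = growth of vehicle-only control cultures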; conditions: S. cerevisiae sgs1 mutant, hits give high values
Procedure, shortened: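 Each compound was added to cultures of the altered yeast strain. Growth was recorded, and inhibition was derived by comparison with vehicle controls.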

[13] = NCI Yeast Anticancer Drug Screen. Data for the mlh1 rad18 strain (AID 175); conditions: S. cerevisiae mlh1 rad18 strain growth inhibition, hits give high values
Procedure, shortened: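 Genetically defined yeast (DNA repair-deficient) exposed to compounds; growth inhibition determined relative to vehicle.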

[14] = NCI Yeast Anticancer Drug Screen. Data for the rad18 strain (AID 177); conditions: S. cerevisiae rad18 mutant growth inhibition, hits give high values
Procedure, shortened: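 Vehicle-treated cultures served as the baseline for scoring compound-induced growth inhibition in DNA-repair-mutant yeast.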

[15] = NCI Yeast Anticancer Drug Screen. Data for the mgt1 strain (AID 153); conditions: S. cerevisiae mgt1 mutant growth inhibition, hits give high values
Procedure, shortened: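 Vehicle-normalized growth inhibition is determined in mgt1 yeast, a strain selected for a defined alteration in DNA repair or cell cycle control.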

[16] = NCI Yeast Anticancer Drug Screen. Data for the wt2 strain (AID 169);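 also: 0% = growth of vehicle-treated yeast cultures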; conditions: S. cerevisiae wt2 strain growth inhibition, hits give high values
Procedure, shortened: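 Against vehicle-treated controls, the growth of yeast exposed to each compound was compared, and the inhibition was recorded.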

[17] = at 5.0 µM (retest, dose inferred, filed as 0.5)
[18] = at 50.0 µM (retest, dose inferred, filed as 5.0)

Measured: growth inhibition

C/C(CCl)=N/NC1=NC(c2ccccc2Cl)P(=O)(NCCCNP2(=O)SC(N/N=C(/C)CCl)=NC2c2ccccc2Cl)S1 (stereo unspecified)
inactive: [1]; at 1.2 µM -2% | [1]; at 3.7 µM -2% | [1]; at 11.0 µM -2% | [1]; at 33.0 µM 5% | [1]; at 100.0 µM 8% | [2]; at 1.2 µM 3% | [2]; at 3.7 µM -4% | [2]; at 11.0 µM -5% | [2]; at 33.0 µM -3% | [2]; at 100.0 µM -1% | [3]; at 1.2 µM 0% | [3]; at 3.7 µM 2% | [3]; at 11.0 µM 10% | [3]; at 33.0 µM 43% | [3]; at 100.0 µM 33% | [4]; at 1.2 µM 4% | [4]; at 3.7 µM 4% | [4]; [17] -21% | [4]; at 11.0 µM 23% | [4]; at 33.0 µM 38% | [4]; [18] 8% | [4]; at 100.0 µM 34% | [5]; at 1.2 µM -4% | [5]; at 3.7 µM -4% | [5]; [17] -12% | [5]; at 11.0 µM -6% | [5]; at 33.0 µM -5% | [5]; [18] 2% | [5]; at 100.0 µM -1% | [6]; at 1.2 µM 0% | [6]; at 3.7 µM -1% | [6]; at 11.0 µM -4% | [6]; at 33.0 µM 2% | [6]; at 100.0 µM 5% | [7]; [17] -2% | [7]; [18] 51% | [8]; at 1.2 µM -13% | [8]; at 3.7 µM -4% | [8]; at 11.0 µM -1% | [8]; at 33.0 µM -16% | [8]; at 100.0 µM -22% | [9]; [17] -18% | [9]; [18] -4% | [10]; at 1.2 µM 0% | [10]; at 3.7 µM -5% | [10]; [17] -32% | [10]; at 11.0 µM 0% | [10]; at 33.0 µM 25% | [10]; [18] 61% | [10]; at 100.0 µM 18% | [11]; at 1.2 µM -2% | [11]; at 3.7 µM 3% | [11]; at 11.0 µM 4% | [11]; at 33.0 µM 22% | [11]; at 100.0 µM 16% | [12]; at 1.2 µM 0% | [12]; at 3.7 µM -2% | [12]; at 11.0 µM 0% | [12]; at 33.0 µM 19% | [12]; at 100.0 µM 16% | [13]; [17] -5% | [13]; [18] 18% | [14]; at 1.2 µM 1% | [14]; at 3.7 µM 10% | [14]; at 11.0 µM 9% | [14]; at 33.0 µM 27% | [14]; at 100.0 µM 23%
active: [4]; at 50.0 µM 96% | [5]; at 50.0 µM 96.3% | [7]; at 50.0 µM 93.2% | [9]; at 50.0 µM 92.3% | [10]; at 50.0 µM 95.2% | [13]; at 50.0 µM 95.9%

[N-]=[N+]=C1C(Cl)=C(Cl)C(Cl)=C1Cl
active: [1]; at 33.0 µM 99% | [1]; at 100.0 µM 99% | [2]; at 33.0 µM 97% | [2]; at 100.0 µM 99% | [15]; at 33.0 µM 95% | [15]; at 100.0 µM 99% | [4]; at 33.0 µM 99% | [4]; [18] 96% | [4]; at 50.0 µM 99% | [4]; at 100.0 µM 99% | [5]; at 33.0 µM 99% | [5]; [18] 98% | [5]; at 50.0 µM 99.5% | [5]; at 100.0 µM 99% | [6]; at 33.0 µM 99% | [6]; at 100.0 µM 99% | [7]; [18] 95% | [7]; at 50.0 µM 99.2% | [8]; at 33.0 µM 99% | [8]; at 100.0 µM 99% | [9]; [18] 97% | [9]; at 50.0 µM 98.8% | [10]; at 33.0 µM 98% | [10]; [18] 97% | [10]; at 50.0 µM 99% | [10]; at 100.0 µM 99% | [16]; at 33.0 µM 99% | [16]; at 100.0 µM 99% | [11]; at 33.0 µM 99% | [11]; at 100.0 µM 99% | [13]; [18] 97% | [13]; at 50.0 µM 99.1% | [14]; at 33.0 µM 98% | [14]; at 100.0 µM 99%
inactive: [1]; at 1.2 µM -1% | [1]; at 3.7 µM 17% | [1]; at 11.0 µM 63% | [2]; at 1.2 µM -3% | [2]; at 3.7 µM -2% | [2]; at 11.0 µM 44% | [15]; at 1.2 µM -1% | [15]; at 3.7 µM -1% | [15]; at 11.0 µM 46% | [4]; at 1.2 µM 6% | [4]; at 3.7 µM 8% | [4]; [17] 62% | [4]; at 11.0 µM 65% | [5]; at 1.2 µM 1% | [5]; at 3.7 µM 2% | [5]; [17] 15% | [5]; at 11.0 µM 59% | [6]; at 1.2 µM 1% | [6]; at 3.7 µM 5% | [6]; at 11.0 µM 44% | [7]; [17] 20% | [8]; at 1.2 µM -2% | [8]; at 3.7 µM 2% | [8]; at 11.0 µM 50% | [9]; [17] -6% | [10]; at 1.2 µM -8% | [10]; at 3.7 µM 1% | [10]; [17] 11% | [10]; at 11.0 µM 62% | [16]; at 1.2 µM 0% | [16]; at 3.7 µM 0% | [16]; at 11.0 µM 48% | [11]; at 1.2 µM 6% | [11]; at 3.7 µM -1% | [11]; at 11.0 µM 48% | [13]; [17] 33% | [14]; at 1.2 µM 3% | [14]; at 3.7 µM 13% | [14]; at 11.0 µM 62%
